The campaign covered roughly 1,200 compounds. About 970 (81%) were called active. The rule behind the calls is not given here. So high a share suggests a set chosen from earlier hits. These entries were drawn from the full list. Measured potencies and affinities stand elsewhere.
Biological target: Transforming acidic coiled-coil-containing protein 3 (Homo sapiens) (UniProt Q9Y6A5)
Test: ARNT/TACC3 interaction disruptors, potency, confirmation, biochemical, AlphaScreen, cherry-picked samples (AID 651703);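 note: TACC3 partner is the GST-tagged E629A mutant dimer; hits lower the signal meaning they disrupt ARNT binding to TACC3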
Details: AlphaScreen His-ARNT PAS-B / GST-TACC3 binding, luminescence; series mostly up to 68 µM; activity change, negative = inhibition: at the top concentration

| Structure (SMILES) | activity change, negative = inhibition |
| --- | --- |
| Clc1ccc(SCc2cc(N3CCOCC3)nc(-c3ccccn3)n2)cc1 | -30.7% (inactive) |
| CCOc1cc(/C=N/Nc2ncc(C)c(=O)[nH]2)ccc1O | -8.82% (inactive) |
| O=C1C2CCCCN2C(=O)N1CCCCN1CCN(c2cccc(Br)c2)CC1 (stereo unspecified) | -21.4% (inactive) |
| O=C(CCC(=O)c1cccs1)OCc1nnc(-c2ccccc2)o1 | 10.7% (inactive) |
| CCc1c(C)nc(Nc2nc(C)c3ccc(OC)cc3n2)[nH]c1=O | -7.31% (inactive) |
| CCN(C(=O)CSc1nccn1C)c1cccc2ccccc12 | -6.72% (inactive) |
| COc1cc2c(cc1OC)C(Cc1ccccc1[N+](=O)[O-])=NCC2 | -20.7% (inactive) |
| O=C(Nc1nnc(-c2ccccc2)s1)c1cc(-c2ccccc2)on1 | -1.62% (inactive) |
| CCSc1nnc(NC(=O)C2CCCCC2C(=O)O)s1 (stereo unspecified) | 1.56% (inactive) |
| C[C@H]1CN([C@@H](C)CO)C(=O)Cc2cc(NC(=O)Nc3cccc4ccccc34)ccc2O[C@H]1CN(C)CC1CCCCC1 | -36.3% (inactive) |
| C[C@@H]1CN([C@@H](C)CO)C(=O)c2cc(NC(=O)C3CC3)ccc2O[C@H]1CN(C)C(=O)Nc1ccc(F)cc1 | -7.79% (inactive) |
| C[C@H](CO)N1C[C@H](C)[C@@H](CN(C)C(=O)Nc2ccc3c(c2)OCO3)Oc2ccc(NC(=O)CCN3CCOCC3)cc2CC1=O | -7.87% (inactive) |
| C[C@@H]1CN([C@H](C)CO)C(=O)Cc2cc(NC(=O)Nc3cccc4ccccc34)ccc2O[C@@H]1CN(C)Cc1ccc(C(=O)O)cc1 | -6.54% (inactive) |
| CC(C)NC(=O)Nc1cccc2c1O[C@H](CN(C)C(=O)Nc1ccc(C(F)(F)F)cc1)[C@@H](C)CN([C@@H](C)CO)C2=O | -0.802% (inactive) |
| COCCCN=Cc1c(-c2ccccc2)[nH]n(-c2nc3ccccc3s2)c1=O | -37.7% (inactive) |
| COc1ccc(-c2[nH]ncc2/C=N\NC(=O)c2cccs2)cc1OC | -14% (inactive) |
| C#CCOc1ccc(OC)cc1C(c1c(C)[nH][nH]c1=O)c1c(C)[nH][nH]c1=O | -1.5% (inactive) |
| CCOc1ccc(Cl)cc1C(c1c(C)[nH][nH]c1=O)c1c(C)[nH][nH]c1=O | -2.73% (inactive) |
| CCCN(C)C[C@@H]1Oc2ncc(C#CCC(C)C)cc2C(=O)N([C@@H](C)CO)C[C@H]1C | -18.2% (inactive) |
| O=C(O)c1ccccc1-c1ccccc1C(=O)Nc1ccc2c(c1)[nH]c(=O)c1ccccc12 | 0.471% (inactive) |
| O=C(Nc1nc2ccccc2s1)c1cc(-c2ccccc2)on1 | -1.55% (inactive) |
| Cc1onc(-c2c(Cl)cccc2Cl)c1C(=O)Nc1ccc(N2CCOCC2)cc1 | -17.6% (inactive) |
| Cc1ccc(C(=O)Oc2ccc(/C=C3\C(=N)N4N=C(N5CCOCC5)SC4=NC3=O)cc2)cc1 | -26.6% (inactive) |

| Structure (SMILES) | activity change, negative = inhibition |
| --- | --- |
| O=C1CCN(Cc2ccccc2)C=C1c1ccc(C(F)(F)F)cc1 | -27.7% (inactive) |
| Cc1cccc(Oc2nc(-c3ccccn3)nc3ccccc23)c1 | -28.3% (inactive) |
| Nc1cc2cccnc2cc1Cl | -23.6% (inactive) |
| O=C(C[C@H]1C=C[C@@H](NC(=O)Nc2ccc3c(c2)OCO3)[C@H](CO)O1)NCc1ccc(Cl)cc1 | 2.06% (inactive) |
| N#CC1=C(N)Oc2n[nH]c(-c3ccccn3)c2C1c1c(F)cccc1Cl (stereo unspecified) | -16.6% (inactive) |
| CCN(CC)C(=O)[C@H]1C[C@H](CC(=O)NCc2ccc(OC)c(OC)c2)C(=O)N2CCc3c([nH]c4ccc(Cl)cc34)[C@]12C | -12.8% (inactive) |
| CN1CCN(S(=O)(=O)c2cccc(C(=O)Nc3sccc3C(N)=O)c2)CC1 | -33.7% (inactive) |
| O=C(NCC1CCCCC1)c1cc(-c2ccccc2)on1 | 3.5% (inactive) |
| COC(=O)c1sc(N)c(C(=O)OC)c1Cn1ncc(Cl)c(Cl)c1=O | -12.5% (inactive) |
| Cc1ccccc1CNC(=O)c1cc(-c2ccccc2)on1 | 0.875% (inactive) |
| CC1=NN(c2ccccc2C)C(=O)C1 | -6.86% (inactive) |
| COc1cc(NC(=O)C(=O)Nc2ccc3nc4n(c(=O)c3c2)CCCCC4)cc(OC)c1OC | -6.07% (inactive) |
| CN(C)c1ccc2c(c1)[C@@H]1C[C@@H](CC(=O)N3CCOCC3)O[C@@H](CO)[C@@H]1O2 | -30.3% (inactive) |
| O=C(C[C@H]1C[C@H]2c3cc(NC(=O)NC4CCCCC4)ccc3O[C@H]2[C@H](CO)O1)NCc1ccccc1 | -2.39% (inactive) |
| Clc1nssc1=Nc1nncs1 | -30.4% (inactive) |
| COCCNC(=O)C[C@@H]1C[C@H]2c3cc(NC(=O)C4CCOCC4)ccc3O[C@H]2[C@H](CO)O1 | -3.55% (inactive) |
| COc1ccccc1OCc1nc(C#N)c(NCCCn2ccnc2)o1 | -42.8% (inactive) |
| Cc1coc2c(C)c3oc(=O)c(CCC(=O)N[C@@H](C)C(=O)N[C@@H](Cc4ccccc4)C(=O)O)c(C)c3cc12 | -4.24% (inactive) |
| Cc1c(CC(=O)NCCCCCC(=O)O)c(=O)oc2cc3occ(-c4ccccc4)c3cc12 | -18.5% (inactive) |
| Cc1c(CCC(=O)O)c(=O)oc2c(C)c3occ(-c4ccc(Cl)cc4)c3cc12 | -0.452% (inactive) |
| COc1ccc(N(C(C)=O)c2nc3ccccc3[nH]2)cc1 | -17.3% (inactive) |
| Cc1cc(C)n(S(=O)(=O)c2ccc(Cl)cc2)n1 | -2.54% (inactive) |
| O=C(CCc1ccccc1)Nc1nnc(-c2ccccn2)o1 | -16.8% (inactive) |

| Structure (SMILES) | activity change, negative = inhibition |
| --- | --- |
| CC(=O)Nc1ccc2nc3ccccc3nc2c1 | -24.7% (inactive) |
| Cc1ccc(NC(=O)c2cc(-c3ccccc3)on2)cn1 | 1.4% (inactive) |
| Cc1ccc(C2CCN(C(=S)Nc3cccc(C)c3)C2)cc1 (stereo unspecified) | -38.6% (inactive) |
| CCCNC(=O)Nc1ccc2c(c1)OC[C@H](C)N(C(=O)c1ccccc1F)C[C@@H](C)[C@@H](OC)CN(C)C2=O | -3.86% (inactive) |
| CO[C@H]1CN(C)C(=O)c2cc(NC(=O)NC3CCCCC3)ccc2OC[C@H](C)N(CC2CC2)C[C@@H]1C | -2.5% (inactive) |
| CO[C@@H]1CN(C)C(=O)c2cc(NC(=O)c3ccccc3)ccc2OC[C@@H](C)N(C(=O)C2CC2)C[C@H]1C | -6.51% (inactive) |
| O=C(Nc1ccc2ccccc2n1)c1cc(-c2ccccc2)on1 | 1.79% (inactive) |
| Cc1cccc(NC(=O)c2cc(-c3ccccc3)on2)n1 | 1.16% (inactive) |
| CN1/C(=N\O)c2cccc3cccc1c23 | -39% (inactive) |
| O=C(C[C@@H]1C[C@@H]2c3cc(NC(=O)C4CCOCC4)ccc3O[C@@H]2[C@H](CO)O1)NCc1cccnc1 | 1.31% (inactive) |
| CC(C)NC(=O)N1[C@H](CO)[C@@H]2c3ccccc3NC[C@@H]21 | -3.84% (inactive) |
| O=C(Nc1ncc(-c2ccccc2)o1)c1cc(-c2ccccc2)on1 | -0.929% (inactive) |
| COC(=O)C[C@@H]1C[C@H]2c3cc(N(C)C)ccc3O[C@H]2[C@@H](CO)O1 | -8.65% (inactive) |
| COc1ccc(OC)c(NC(=O)COC(=O)Cn2nnc(-c3ccccc3)n2)c1 | 2.95% (inactive) |
| COC(=O)c1[nH]c2cc(OC)c(OC)cc2c1NC(=O)Oc1ccccc1 | -10.6% (inactive) |
| C[C@@H]1CN([C@@H](C)CO)C(=O)c2cc(NC(=O)CCCN(C)C)ccc2O[C@@H](C)CCCCO[C@H]1CN(C)C(=O)Nc1cccc2ccccc12 | -23.8% (inactive) |
| CC(C)NC(=O)N(C)C[C@H]1OCCCC[C@H](C)Oc2ccc(NC(=O)Cc3ccccc3)cc2C(=O)N([C@H](C)CO)C[C@H]1C | -6.01% (inactive) |
| C[C@H](CO)N1C[C@H](C)[C@H](CN(C)C(=O)Nc2cccc3ccccc23)OCCCC[C@H](C)Oc2ccc(NC(=O)CCCN(C)C)cc2C1=O | -30.4% (inactive) |
| CC(C)NC(=O)Nc1ccc2c(c1)C(=O)N([C@@H](C)CO)C[C@H](C)[C@@H](CN(C)C)OCCCC[C@H](C)O2 | -2.36% (inactive) |
| C[C@@H]1CN([C@@H](C)CO)C(=O)c2cc(NC(=O)C3CCCCC3)ccc2O[C@@H](C)CCCCO[C@@H]1CN(C)C(=O)NC1CCCCC1 | -4.9% (inactive) |
| CC(C)NC(=O)Nc1ccc2c(c1)C(=O)N([C@H](C)CO)C[C@@H](C)[C@@H](CN(C)C(=O)Nc1ccccc1)OCCCC[C@@H](C)O2 | -4.52% (inactive) |
| O=C(c1cc(-c2ccccc2)on1)N1CCC(N2CCCC2)CC1 | 1.23% (inactive) |
| O=C(Nc1nc(-c2ccccc2)cs1)c1cc(-c2ccccc2)on1 | -1.03% (inactive) |

| Structure (SMILES) | activity change, negative = inhibition |
| --- | --- |
| COc1ccc(-c2cnc3c(c2)C(=O)N([C@@H](C)CO)C[C@H](C)[C@@H](CN(C)Cc2cccnc2)O3)cc1 | -9.39% (inactive) |
| C[C@@H]1CN([C@H](C)CO)C(=O)c2cccc(NC(=O)c3ccncc3)c2O[C@@H]1CN(C)Cc1ccc(-c2ccccc2)cc1 | -1.91% (inactive) |
| C[C@@H]1CN([C@H](C)CO)C(=O)c2cc(NS(C)(=O)=O)ccc2O[C@@H]1CN(C)S(=O)(=O)c1ccc(F)cc1 | -13.1% (inactive) |
| CNC[C@@H]1Oc2c(NS(=O)(=O)c3cccs3)cccc2C(=O)N([C@@H](C)CO)C[C@H]1C | 5.28% (inactive) |
| COc1ccc(S(=O)(=O)Nc2ccc3c(c2)C(=O)N([C@H](C)CO)C[C@H](C)[C@H](CN(C)S(=O)(=O)c2ccc(C)cc2)O3)cc1 | -23.5% (inactive) |
| O=C(CN1CCCCCC1)Nc1ccccc1[N+](=O)[O-] | -10.1% (inactive) |
| Cc1nnc(NC(=O)CSc2nnc(CNC(=O)c3ccc(S(=O)(=O)N(C)C)cc3)o2)s1 | -6.23% (inactive) |
| CCN(CC(=O)NCc1cccs1)CC(=O)Nc1cccc(S(N)(=O)=O)c1 | -1.45% (inactive) |
| Cc1c(CC(=O)NCC(=O)NCC(=O)O)c(=O)oc2cc3oc4c(c3cc12)CCCC4 | -4.49% (inactive) |
| Cc1cc(F)ccc1NS(=O)(=O)c1cccc2nsnc12 | -13.9% (inactive) |
| CC(=O)NC1=NC(=O)/C(=C/c2cn(C(C)=O)nc2-c2ccccc2)S1 | -19.3% (inactive) |
| Cc1ccc(-c2nc(C)sc2CC(=O)NCc2ccco2)cc1 | -20.4% (inactive) |
| Cc1cc(=O)n(-c2ccc(O)cc2)[nH]1 | -19.3% (inactive) |
| O=C(NCC1CCCO1)c1onc(CSc2ccc(F)cc2)c1C(=O)O (stereo unspecified) | -5.09% (inactive) |
| Cc1cc(C)c(S(=O)(=O)N2CCCC2=O)c(C)c1N(C)S(C)(=O)=O | -0.139% (inactive) |
| O=C(C[C@H]1C=C[C@@H](NC(=O)C2CC2)[C@@H](CO)O1)Nc1nccs1 | -5.2% (inactive) |
| Cc1[nH]n2c(=O)c3c(nc2c1-c1ccccc1)CCC3 | -7.76% (inactive) |
| COc1cc(/C=C2\S/C(=N/S(=O)(=O)c3ccccc3)NC2=O)c([N+](=O)[O-])cc1OC | -27.1% (inactive) |
| COc1ccc(Cc2nnc(N/N=C(\C)c3ccccc3)[nH]c2=O)cc1OC | -20.3% (inactive) |
| O=C(CSc1nnc(-c2ccccn2)o1)Nc1ccccc1C(F)(F)F | -35.2% (inactive) |
| CN1CCN(C(=O)c2cc(-c3ccccc3)on2)CC1 | 1.98% (inactive) |
| O=C(c1cc(-c2ccccc2)on1)N1CCc2cccnc21 | -6.9% (inactive) |
